From PubChem
KB-3-1 cytotox = KB-3-1 parental cell cytotoxicity; KB-3-1 viability, CellTiter-Glo ATP luminescence, 72 h; Potency, µM (doses to about 46.1 µM), hits mostly cytotoxic; actives 1.4% (n = 400,000); AID 1347075; also: % is scaled to controls: 0 for no effect and ±100 for the full control effect; nearly all actives have a fitted effect of over 60% in size
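Cells are dispensed, compounds pinned in, plates held at 37 °C for 72 h, then CellTiter-Glo is added and luminescence read after 10 minutes. Cell line: parental KB-3-1 in phenol-red-free DMEM, 10% FBS.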
MCF10A rerep = inducers of DNA re-replication in MCF 10A breast cells; Potency, µM (highest dose often 46.1 µM), inactives show top-dose activity, positive = re-replication, usual class: activators; actives 2.9% (n = 350,000); MCF 10A DNA re-replication, Hoechst nuclear intensity, 48 h; AID 624296; also: % of control where 0% means no effect; nearly all actives have a fitted effect of over 50% in size
KB-V1 MDR tox = KB-V1 MDR subline cytotoxicity | Potency, µM (series often up to 46.1 µM), hits mostly cytotoxic | actives 3.4% (n = 400,000) | KB-V1 MDR cells viability, CellTiter-Glo, 72 h; also: % is scaled to controls: 0 for no effect and ±100 for the full control effect; nearly all actives have a fitted effect of over 60% in size
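KB-V1, DMEM (no phenol red) + 10% FBS; cpd pin-transferred, titration series; 72 h, 37 degrees C; CellTiter-Glo, luminescence. Data normalized, curve-fit.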
SW480 rerep = DNA re-replication induction in SW480 cells; SW480 DNA re-replication, Hoechst DNA content imaging, 48 h; Potency, µM (series often up to 46.1 µM), inactives show at the highest dose re-replication activation, usual class: activators; actives 1.8% (n = 340,000); AID 624297; also: % of control where 0% means no effect; nearly all actives have a fitted effect of over 55% in size
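Compounds, transferred as 23 nL by pin tool, were incubated with cells for 48 hr; DNA content per nucleus was then quantified by Hoechst staining and fluorescence plate imaging.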
ELG1 repair inh = ELG1-dependent DNA repair inhibition; HEK293T ELG1-luciferase reporter, luminescence, 16 h; DNA damage induced by 5-fluorouridine; AID 504467; Potency, µM (series often up to 46.1 µM), without a hit: at the highest dose activity change, negative = inhibition, actives largely listed as inhibitors; actives 2.3% (n = 330,000); also: % is scaled to controls: 0 for no effect and ±100 for the full control effect; nearly all actives have a fitted effect of over 55% in size
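Cells (2,000 per well) received 5-fluorouridine plus test compound or DMSO and were incubated 16 hr at 37 °C, 5% CO2. Luciferase activity was read by luminescence 30 min after ONE-Glo addition; signal suppression marked inhibition of damage-induced ELG1 function.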
Active calls of the source: *; i = inactive; ? = inconclusive; . = no result shown; ! = a repeat was not active. Most compounds without a hit are left out; they make up all but 8.2% or so of the library. Calls follow the shape of the dose curve; as a rule, active = well fitted curve in the direction sought with a large enough effect; inconclusive = small, poorly fitted or top-dose-only effect, or another doubt; inactive = no such curve, though single readings can be large; an effect the other way counts as inactive or inconclusive. Potency is read from the fitted curve at half-maximal effect.

SMILES	KB-3-1 cytotox	MCF10A rerep	KB-V1 MDR tox	SW480 rerep	ELG1 repair inh
CCCCNC(=O)Cn1c(SCc2cccc(C)c2)nc2ccncc21	i	.	i	.	.
Cc1c(O)ccc2c(CC(=O)N[C@@H](Cc3ccccc3)C(=O)O)cc(=O)oc12	i	23.1µM*	i	?	-0.9%
COCCCNC(=O)C[C@@H]1C[C@@]2(C(=O)OC)CC(C)(C)CC=C2N(Cc2cccc3ccccc23)C1=O	i	.	?	.	.
O=C(CN1C(=O)NC2(CCCCC2)C1=O)N1CCN(S(=O)(=O)c2ccccc2)CC1	i	?	i	-2.7%	-14.6%
COC1=C(Nc2ccccc2)C(=O)c2ccccc2C1=O	20.6µM*	23.0%	?	?	0.6%
NS(=O)(=O)c1ccc(CNC(=O)c2ccc(Cl)c(S(=O)(=O)NCc3ccccc3)c2)cc1	i	6.1%	i	-0.1%	-5.2%
CC1(C)Cc2ccccc2-c2nnc(SCC(=O)Nc3ccc4c(c3)OCO4)n21	i	5.9%	4.11µM*	0.9%	13.7%
O=S(=O)(c1cccc(COc2ccc(Cl)cc2Cl)c1)N1CCOCC1	?	?	?	-7.7%	-5.9%
CCNC(=O)C1(C)CCCN(C(=O)c2ccccc2Br)C1 (stereo unspecified)	i	.	i	.	.
C/C=C/C(=O)N1c2ccc(C)cc2C(C)=CC1(C)C	i	9.2%	i	3.4%	3.6%
COc1ccc(C(C)=O)cc1COc1ccc(-n2cnnn2)cc1	i	6.9%	20.6µM*	-5.4%	?
Cc1cc(NC(=O)NC2(C(F)(F)F)Oc3ccc(Cl)cc3O2)no1 (stereo unspecified)	?	-1.1%	18.4µM*	9.9%	?
O=C(CSc1ccccn1)N/N=C/c1cc([N+](=O)[O-])ccc1O	?	12.0%	i	?	16.4µM*
CC(C)Oc1cccc(-c2cc(C(=O)N3CCN(c4ncccn4)CC3)c3ccccc3n2)c1	.	.	.	.	14.6µM*
C=CCn1cc(/C=N\NC(=O)c2cc3c(ccc4ccccc43)o2)c2ccccc21	i	22.5%	i	5.1%	?
CCn1c2ccccc2c2cc(NC(=O)c3cc(OC)cc(OC)c3)ccc21	?	1.46µM*	2.31µM*	0.651µM*	?
COc1ccc(Nc2cc(C)c3cc(NC(=O)c4cc(OC)cc(OC)c4)ccc3n2)cc1	8.2µM*	.	?	.	.
O=C(Cc1ccc(OCCC2CCCCC2)cc1)NO	i	.	i	.	.
Cc1cc(C(=O)NCc2ccc(F)cc2)n(-c2ccccc2)n1	i	1.1%	i	-1.4%	?
O=C(CNc1ccccc1-c1ccccc1)NCc1ccccc1	i	15.0%	16.4µM*	4.8%	0.3%
Cc1ccc(-n2c(=O)c3c(c4cc(C)ccc4n3C)n(CC(=O)NCc3ccccc3)c2=O)cc1	i	.	i	.	.
CN(C)CCCN1C(=O)c2cccc3c(Br)ccc(c23)C1=O	?	7.31µM*	?	?	?
COC(=O)c1sc2nc(CSc3ccc(Br)cc3)[nH]c(=O)c2c1C	i	14.6µM*	i	-4.1%	?
C[C@@H]1CN([C@@H](C)CO)C(=O)CCCn2nncc2CO[C@@H]1CN(C)C(=O)Nc1ccc(C(C)(C)C)cc1	i	.	i	.	.
COc1cccc(-c2ccc(NC(=O)C3CCCN(CCCn4nc(C)cc4C)C3)cc2)c1 (stereo unspecified)	?	?	i	20.6µM*	?
SMILES	KB-3-1 cytotox	MCF10A rerep	KB-V1 MDR tox	SW480 rerep	ELG1 repair inh
CN1CCN(S(=O)(=O)c2ccc(NC(=O)c3ccc(Br)o3)cc2)CC1	i	16.6%	9.2µM*	-5.1%	11.7%
N#CC1=C(c2ccccc2)/C(=C/c2ccccc2)OC1=O	?	6.51µM*	?	?	?
CCOC(=O)c1[nH]c(C)c(C(=O)NCc2cccc(OC)c2)c1C	i	.	i	.	.
O=C(Cc1cccs1)NCCSc1c(-c2ccc(Cl)cc2)[nH]c2ccccc12	?	20.6µM*	i	?	?
COc1ccc(Oc2ccc(C(F)(F)F)cc2NC(=O)c2ccc(F)cc2)cc1	i	-2.2%	i	1.2%	-11.5%
CN(C)CCNC(=O)/C(=C/c1ccc(-c2ccc(Cl)cc2Cl)o1)NC(=O)c1ccccc1	?	7.31µM*	?	?	6.5%
C(=C\c1ccccc1)/C=N/Nc1nc2ccccc2[nH]1	14.6µM*	4.61µM*	i	?	?
Cn1c(=O)n(C)c2cc(NS(=O)(=O)c3ccc(Cl)cc3)c(NCc3ccccc3)cc21	?	.	i	.	.
O=C(CSc1nc2ccccc2c(=O)n1Cc1ccccc1)Nc1ccc(Br)cc1C(=O)O	i	23.1µM*	i	12.0%	-0.2%
C/C(=N/NC(=O)CN(c1ccccc1)S(=O)(=O)c1ccccc1)c1ccccc1O	?	-1.4%	i	16.4µM*	13µM*
COc1ccc(Cn2c(CO)cnc2SCC(=O)Nc2cccc(NC(C)=O)c2)cc1	i	-0.1%	?	-0.3%	-0.9%
Cc1ccc(S(=O)(=O)N2CCOCC2)cc1NC(=O)CSc1nc2ccccc2c(=O)n1Cc1ccccc1	i	9.3%	8.2µM*	-1.4%	-27.5%
O=C1C(Cl)=C(NCCCO)C(=O)c2ccccc21	23.1µM*	?	i	?	-12.7%
O=C(Cc1ccccc1Cl)NNC(=O)Nc1ccccc1	i	0.4%	i	29.1µM*	-8.9%
CCCCn1c(=O)[nH]c(=O)c2c1nc(-c1ccc(OCC)cc1)n2CC	i	15.1%	i	-6.2%	9.3%
CCC(C)NCCCOc1c(C)cc(C)cc1Br (stereo unspecified)	i	?	i	16.4µM*	-8.6%
N#Cc1ccc(NC2c3ccccc3CC2O)cc1 (stereo unspecified)	?	3.3%	18.4µM*	-2.0%	.
O=S(=O)(c1ccc(-c2csc(-c3cccnc3)n2)cc1)N1CCCCC1	i	21.7%	?	3.5%	23.1µM*
CC[N+](C)(C)c1ccc(/C=C/c2ccncc2)cc1	2.31µM*	.	i	.	.
CCOc1ccccc1/C=N/Nc1ccnc(=O)[nH]1	i	3.1%	i	5.2%	25.3%
COc1ccc2nc(SCC(=O)NC3CCCCC3)[nH]c2c1	i	-15.6%	i	-5.4%	9.1%
CCCCNC(=O)c1nc(C2CCNCC2)oc1-c1ccccc1	i	.	i	.	.
Cc1ccc(C)c(S(=O)(=O)c2nnn3c2nc(NC2CCCCC2)c2sccc23)c1	?	.	i	.	.
O=C(CC1CCCC1)Nc1ccc(Cl)c(S(=O)(=O)N2CCOCC2)c1	i	?	i	?	20.6µM*
